26 targets from the supplement of paper PMC10849652 can be followed below.

Of roughly 8,800 targets only a part is listed; those with a hit were picked by preference. About 0.5% of all pairs of compound and target were hits. Values without a mark were called inactive.

Sequence of UniProt Q9BXW6 (Q9BXW6 whole entry, looked up): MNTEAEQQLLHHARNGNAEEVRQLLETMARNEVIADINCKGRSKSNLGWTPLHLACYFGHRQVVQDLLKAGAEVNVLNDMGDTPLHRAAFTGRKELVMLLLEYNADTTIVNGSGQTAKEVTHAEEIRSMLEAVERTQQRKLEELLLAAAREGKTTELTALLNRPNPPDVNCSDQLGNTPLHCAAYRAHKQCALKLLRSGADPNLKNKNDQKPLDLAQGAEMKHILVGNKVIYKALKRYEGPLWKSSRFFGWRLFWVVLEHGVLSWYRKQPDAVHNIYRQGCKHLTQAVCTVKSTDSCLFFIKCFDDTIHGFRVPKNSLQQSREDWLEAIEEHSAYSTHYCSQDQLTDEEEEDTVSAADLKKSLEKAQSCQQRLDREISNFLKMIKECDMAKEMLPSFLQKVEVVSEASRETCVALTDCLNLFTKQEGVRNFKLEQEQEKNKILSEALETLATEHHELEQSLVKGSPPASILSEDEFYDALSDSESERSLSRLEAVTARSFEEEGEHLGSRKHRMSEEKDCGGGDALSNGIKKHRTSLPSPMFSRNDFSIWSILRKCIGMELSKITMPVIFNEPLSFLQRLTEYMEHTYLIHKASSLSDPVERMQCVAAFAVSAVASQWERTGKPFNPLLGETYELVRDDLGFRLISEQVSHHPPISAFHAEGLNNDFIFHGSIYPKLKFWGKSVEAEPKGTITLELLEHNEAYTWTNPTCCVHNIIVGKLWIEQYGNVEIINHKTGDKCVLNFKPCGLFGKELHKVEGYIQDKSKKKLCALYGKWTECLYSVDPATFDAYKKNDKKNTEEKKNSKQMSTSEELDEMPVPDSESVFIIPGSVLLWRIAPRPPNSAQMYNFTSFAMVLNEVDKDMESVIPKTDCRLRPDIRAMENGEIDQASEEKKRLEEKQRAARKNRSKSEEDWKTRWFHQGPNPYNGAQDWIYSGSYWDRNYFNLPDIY
Sequence of UniProt P52179 (P52179 whole entry, looked up): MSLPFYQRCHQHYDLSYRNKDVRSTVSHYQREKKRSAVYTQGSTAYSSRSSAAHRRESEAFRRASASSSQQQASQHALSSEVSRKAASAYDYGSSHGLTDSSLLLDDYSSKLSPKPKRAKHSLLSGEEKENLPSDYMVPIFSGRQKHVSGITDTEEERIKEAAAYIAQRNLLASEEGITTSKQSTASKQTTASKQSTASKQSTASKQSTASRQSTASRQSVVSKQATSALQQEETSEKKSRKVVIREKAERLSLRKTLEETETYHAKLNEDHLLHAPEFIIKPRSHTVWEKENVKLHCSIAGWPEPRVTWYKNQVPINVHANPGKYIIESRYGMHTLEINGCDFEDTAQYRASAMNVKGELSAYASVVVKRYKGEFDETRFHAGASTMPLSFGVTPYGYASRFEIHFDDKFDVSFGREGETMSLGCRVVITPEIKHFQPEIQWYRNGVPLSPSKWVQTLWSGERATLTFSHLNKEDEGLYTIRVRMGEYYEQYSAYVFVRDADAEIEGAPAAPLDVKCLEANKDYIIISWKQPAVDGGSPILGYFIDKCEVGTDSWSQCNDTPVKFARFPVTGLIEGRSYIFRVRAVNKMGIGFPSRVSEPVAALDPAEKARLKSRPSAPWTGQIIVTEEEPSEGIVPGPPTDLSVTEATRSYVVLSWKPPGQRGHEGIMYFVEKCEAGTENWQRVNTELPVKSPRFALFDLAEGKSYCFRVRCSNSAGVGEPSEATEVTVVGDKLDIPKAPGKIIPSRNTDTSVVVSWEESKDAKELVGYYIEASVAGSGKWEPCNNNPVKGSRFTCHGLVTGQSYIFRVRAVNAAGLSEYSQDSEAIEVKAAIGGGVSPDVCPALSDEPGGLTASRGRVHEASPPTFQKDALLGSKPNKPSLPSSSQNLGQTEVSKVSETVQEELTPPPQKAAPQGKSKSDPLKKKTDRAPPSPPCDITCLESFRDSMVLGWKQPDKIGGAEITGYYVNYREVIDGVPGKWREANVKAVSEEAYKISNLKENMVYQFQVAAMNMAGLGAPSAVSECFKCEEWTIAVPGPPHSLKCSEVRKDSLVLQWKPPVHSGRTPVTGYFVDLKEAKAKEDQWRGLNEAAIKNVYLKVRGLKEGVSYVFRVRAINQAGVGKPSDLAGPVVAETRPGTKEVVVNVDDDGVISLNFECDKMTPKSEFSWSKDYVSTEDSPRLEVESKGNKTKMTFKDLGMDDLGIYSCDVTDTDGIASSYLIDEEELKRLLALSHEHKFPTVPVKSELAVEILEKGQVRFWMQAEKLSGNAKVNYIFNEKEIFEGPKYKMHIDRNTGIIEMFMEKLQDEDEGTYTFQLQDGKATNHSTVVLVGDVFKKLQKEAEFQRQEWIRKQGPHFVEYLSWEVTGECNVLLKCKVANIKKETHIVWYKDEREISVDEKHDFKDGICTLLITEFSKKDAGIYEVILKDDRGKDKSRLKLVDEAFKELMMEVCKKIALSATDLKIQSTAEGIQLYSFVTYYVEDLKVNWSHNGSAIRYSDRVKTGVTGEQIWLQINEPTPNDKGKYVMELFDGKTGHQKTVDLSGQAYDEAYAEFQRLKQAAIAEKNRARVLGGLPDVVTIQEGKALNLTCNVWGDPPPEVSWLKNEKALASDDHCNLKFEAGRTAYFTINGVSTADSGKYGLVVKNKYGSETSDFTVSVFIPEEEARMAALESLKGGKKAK
Sequence of UniProt P24468 (P24468 whole entry, looked up): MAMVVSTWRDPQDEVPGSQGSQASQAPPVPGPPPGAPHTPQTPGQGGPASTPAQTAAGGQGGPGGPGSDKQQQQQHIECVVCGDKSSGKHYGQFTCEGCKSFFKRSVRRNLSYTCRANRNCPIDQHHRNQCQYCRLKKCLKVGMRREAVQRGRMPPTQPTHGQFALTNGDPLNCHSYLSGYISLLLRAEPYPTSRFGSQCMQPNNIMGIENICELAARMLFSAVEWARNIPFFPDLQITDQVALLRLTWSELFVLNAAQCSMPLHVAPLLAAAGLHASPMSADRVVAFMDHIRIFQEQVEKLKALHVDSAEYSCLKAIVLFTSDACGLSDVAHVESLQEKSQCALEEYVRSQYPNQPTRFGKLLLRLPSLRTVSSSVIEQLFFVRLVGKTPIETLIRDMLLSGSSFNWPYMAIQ
Sequence of UniProt Q9HD67 (Q9HD67 whole entry, looked up): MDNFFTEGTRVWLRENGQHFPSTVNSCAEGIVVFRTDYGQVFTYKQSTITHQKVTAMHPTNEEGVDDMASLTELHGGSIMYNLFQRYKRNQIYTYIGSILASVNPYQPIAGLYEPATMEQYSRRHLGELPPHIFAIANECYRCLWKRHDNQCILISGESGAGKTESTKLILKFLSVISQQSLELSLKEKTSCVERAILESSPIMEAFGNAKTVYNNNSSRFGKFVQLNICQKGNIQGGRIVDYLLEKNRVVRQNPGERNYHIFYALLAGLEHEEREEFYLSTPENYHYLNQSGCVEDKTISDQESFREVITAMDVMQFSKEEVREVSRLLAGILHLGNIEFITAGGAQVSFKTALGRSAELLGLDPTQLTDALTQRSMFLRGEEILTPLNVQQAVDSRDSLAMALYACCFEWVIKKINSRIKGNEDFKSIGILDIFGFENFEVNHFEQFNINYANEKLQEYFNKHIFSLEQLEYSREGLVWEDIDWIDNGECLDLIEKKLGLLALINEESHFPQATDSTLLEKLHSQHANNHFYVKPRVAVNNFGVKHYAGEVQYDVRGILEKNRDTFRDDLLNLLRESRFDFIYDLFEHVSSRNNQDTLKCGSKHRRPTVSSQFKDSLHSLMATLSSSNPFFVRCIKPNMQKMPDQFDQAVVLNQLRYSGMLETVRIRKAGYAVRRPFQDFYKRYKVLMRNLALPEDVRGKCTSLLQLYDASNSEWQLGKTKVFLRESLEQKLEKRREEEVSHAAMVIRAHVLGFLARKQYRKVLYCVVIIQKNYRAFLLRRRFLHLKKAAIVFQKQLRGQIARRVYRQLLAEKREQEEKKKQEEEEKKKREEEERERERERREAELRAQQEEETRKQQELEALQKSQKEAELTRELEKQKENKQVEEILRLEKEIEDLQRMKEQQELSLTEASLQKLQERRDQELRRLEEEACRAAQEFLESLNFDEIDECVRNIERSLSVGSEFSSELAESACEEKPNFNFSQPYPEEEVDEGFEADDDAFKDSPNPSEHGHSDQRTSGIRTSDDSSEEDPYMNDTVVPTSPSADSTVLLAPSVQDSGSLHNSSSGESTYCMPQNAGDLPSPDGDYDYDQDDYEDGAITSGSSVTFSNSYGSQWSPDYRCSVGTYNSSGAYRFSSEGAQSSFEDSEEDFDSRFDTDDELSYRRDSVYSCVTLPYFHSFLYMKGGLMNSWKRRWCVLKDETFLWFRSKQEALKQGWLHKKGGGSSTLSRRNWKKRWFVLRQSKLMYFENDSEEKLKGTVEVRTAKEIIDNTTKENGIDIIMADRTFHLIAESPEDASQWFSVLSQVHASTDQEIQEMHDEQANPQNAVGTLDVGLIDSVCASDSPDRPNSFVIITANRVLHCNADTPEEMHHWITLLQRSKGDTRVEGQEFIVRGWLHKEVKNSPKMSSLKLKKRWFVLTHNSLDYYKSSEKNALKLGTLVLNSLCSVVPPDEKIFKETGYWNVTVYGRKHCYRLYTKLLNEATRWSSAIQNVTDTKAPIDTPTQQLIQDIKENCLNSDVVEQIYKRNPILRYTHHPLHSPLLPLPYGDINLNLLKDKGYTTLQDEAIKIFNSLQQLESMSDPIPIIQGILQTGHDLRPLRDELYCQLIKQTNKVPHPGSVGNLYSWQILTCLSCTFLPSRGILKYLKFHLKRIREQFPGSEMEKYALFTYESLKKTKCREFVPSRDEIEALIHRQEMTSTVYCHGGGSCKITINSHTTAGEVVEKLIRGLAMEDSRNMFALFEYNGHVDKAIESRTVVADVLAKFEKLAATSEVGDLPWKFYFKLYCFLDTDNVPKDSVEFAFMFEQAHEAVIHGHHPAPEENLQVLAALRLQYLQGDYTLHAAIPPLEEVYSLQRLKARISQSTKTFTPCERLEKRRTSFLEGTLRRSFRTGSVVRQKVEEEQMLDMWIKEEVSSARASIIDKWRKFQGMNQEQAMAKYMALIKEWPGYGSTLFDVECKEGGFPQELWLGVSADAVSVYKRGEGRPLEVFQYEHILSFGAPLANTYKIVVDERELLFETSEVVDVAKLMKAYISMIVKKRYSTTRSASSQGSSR

Compound in the assay: C1=CC=C(C=C1)[C@H](COC2=CC3=C(C=C2)NC(=O)N3)NC(=O)C4=CC=CN(C4=O)CC5=CC(=C(C=C5)F)F
Briefly: log2 fold change, soluble protein after heating vs DMSO (PISA); higher = thermal stabilisation; K562 lysate, 10 uM; active = over 0.2 and 3.5 SD of the protein, either way, in both replicates (recomputed). Summed up: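 Soluble protein was defined as the supernatant remaining after 21,000xg for 90 min, following pooling of heated aliquots and adjustment to 0.5% NP-40 at 4°C. Before that, crude K562 extract at 1 mg/mL protein in PBS pH 7.4 with 1 mM MgCl2 was treated with 10 μM compound for 30 min and heated for 3 min across 48°C-58°C. Quantification used TMTpro 16plex LC-MS/MS with channel sums equalised, and values are log-two fold changes in thermal stability relative to solvent controls from duplicates.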
Consider NRIP1 (UniProt P48552), for which the log2 fold change is 0.058.
Take NCAPH2 (UniProt Q6IBW4): the log2 fold change is 0.027.
As for OSBPL1A (UniProt Q9BXW6), the figure is -0.089; as for P2RY1 (UniProt P47900), -0.153.
Then MT-ATP8 (UniProt P03928), with -0.057; and NELFA (UniProt Q9H3P2), with -0.055; and MYO10 (UniProt Q9HD67), with -0.122.
Then NSA2 (UniProt O95478), with 0.111; and OSGEP (UniProt Q9NPF4), with -0.007.
Regarding NCAPH (UniProt Q15003), the log2 fold change was -0.025.
Then MSH2 (UniProt P43246), with 0.018.
As for NCAPG2 (UniProt Q86XI2), the figure is -0.074; as for MTMR6 (UniProt Q9Y217), 0.015; as for OAT (UniProt P04181), 0.029.
As for NPLOC4 (UniProt I3L3I1), the figure is -0.041.
Regarding NR2F2 (UniProt P24468), the log2 fold change was -0.082.
As for PANK2 (UniProt Q9BZ23), the figure is 0.024.
Then N4BP2 (UniProt Q86UW6), with 0.024; and NLRP2 (UniProt Q9NX02), with -0.01; and NSUN7 (UniProt Q8NE18), with -0.144.
Then PAGE4 (UniProt O60829), with 0.024; and NMRAL1 (UniProt Q9HBL8), with -0.09.
In the case of NEDD8 (UniProt Q15843), the log2 fold change is 0.051.
As for MYLK (UniProt Q15746), the figure is -0.038.
Then OGFR (UniProt Q9NZT2), with -0.016; and MYOM1 (UniProt P52179), with -0.012.
